Out of some 52,000 compounds screened, about 4,300 (8.3%) were called active. This is one part of a sample in which actives are shown more often than they occur. Values without a mark were called inactive. No stated cut-off is given here; in the data, active means survival mostly below about 52% (no sharp cut-off); inactive means mostly above about 56%.
The compounds below were run on DeltatarO mutant (assay: growth inhibition of S. aureus wild type versus tarO mutant, primary screen, teichoic acid synthesis inhibitors, RN4220, OD600 (AID 463173)). Details: OD600, 18 h, active compounds read low, screened at 18.75 µg/mL (by protocol).

Point of comparison: `O=C(NCCc1csc(-c2ccc(F)cc2)n1)c1cccs1`, survival 72%. Against it:
- COc1cccc(C(c2sc3nc(-c4ccco4)nn3c2O)N2CCC(C)CC2)c1 (stereo unspecified) — higher, 78%
- CC(C)(C)C(=O)OCc1cc(=O)n2nc(C3CC3)sc2n1 — higher, 80%
- CC(=O)c1cc(-c2ccc(F)cc2)n(CCC(=O)NCc2ccccc2C)c1C — higher, 81%
- Cc1ccc(-c2nnc3ccccc3c2C(=O)Nc2ccc(F)cc2)cc1 — higher, 100%
- CCCCNC(=O)Cn1cnc2sc(C)c(S(=O)(=O)N3CCN(c4ccccc4OC)CC3)c2c1=O — higher, 86%
- CCOC(=O)C1CCCN(S(=O)(=O)c2cc3c4c(c2)CC(=O)N4CCC3)C1 (stereo unspecified) — higher, 93%
- CCOc1ccc(-c2ccc(NS(=O)(=O)c3cc(C)ccc3OC)cc2)nn1 — higher, 86%
- Cc1ccc(NC2=CC(c3ccccc3F)N(c3ccc(C)cc3)C2=O)cc1 (stereo unspecified) — lower, 49%
- CC(=O)NC1CCN(C(=O)Nc2ccccc2)CC1 — higher, 91%
- Cc1csc2nc(COC(=O)c3ccccc3NC(=O)c3ccc(F)cc3)cc(=O)n12 — lower, 55%
- COc1ccc(-c2noc(N3CCC(C(=O)N4CCN(c5ccccc5OC)CC4)CC3)n2)cc1 — lower, 61%
- Cc1cccc(OCCCSc2nc(-c3ccc(C(C)(C)C)cc3)nc3cc(=O)[nH]n23)c1C — higher, 102%
- CCCNC(=O)c1ccc(Cn2c(SCC(N)=O)nc3ccccc3c2=O)cc1 — higher, 91%
- CC(C)CCNC(=O)c1ccc(Cn2c(SCC(=O)NC(C)C)nc3ccccc3c2=O)cc1 — higher, 144%
- Cc1cc(C)c(NC(=O)c2cc(CN3CCOCC3)on2)c(C)c1 — lower, 70%
- CCOCCOC(=O)c1ccc(NC(=O)/C=C/c2ccc(OC)c(OC)c2)cc1 — higher, 137%
- COc1ccc(/C=C/C(=O)Nc2ccc(C)cc2)cc1 — higher, 77%
- Cc1cc(=O)[nH]c2c(C)c(Cl)ccc12 — higher, 93%
- Cc1ccc(Cl)cc1Nc1nn2c(=O)c3ccc(C(=O)NC4CCC(C)CC4)cc3nc2s1 (stereo unspecified) — higher, 100%
- CCCCNC(=O)C1CCN(S(=O)(=O)c2ccc3c(ccn3CC)c2)CC1 — higher, 99%
- Cc1ccc(CNC(=O)C2CCN(S(=O)(=O)c3ccc(F)cc3)CC2)cc1 — lower, 62%
- CSc1cccc(NC(=O)N2CCN(S(=O)(=O)c3ccc4c(ccn4C)c3)CC2)c1 — lower, 58%
- CCn1ccc2cc(S(=O)(=O)N3CCC(C(=O)NCc4ccc(F)cc4)CC3)ccc21 — higher, 85%
- CCn1ccc2cc(S(=O)(=O)N3CCC(C(=O)NCC(C)c4ccccc4)CC3)ccc21 (stereo unspecified) — higher, 94%
- COc1ccc(CNC(=O)C2CCN(S(=O)(=O)c3ccc(F)cc3)CC2)cc1 — lower, 71%
- CCn1ccc2cc(S(=O)(=O)N3CCCN(C(=O)Nc4cccc(Cl)c4)CC3)ccc21 — higher, 83%
- CCn1ccc2cc(S(=O)(=O)N3CCC(C(=O)NCc4ccc(OC(C)C)cc4)CC3)ccc21 — higher, 95%
- CN1C(C(=O)c2ccccc2)=C(OC(=O)c2ccc(Br)cc2)c2ccccc2S1(=O)=O — higher, 123%
- Cc1ccc(Nc2cc(C(=O)NC3CCCC3)c3ccccc3n2)c(C)c1 — higher, 77%
- CCN(CC)C(=O)C1CCN(Cc2cccc(OC)c2OC)CC1 — higher, 99%
- CCN(C(=O)CSc1nc2ccccc2n1CC(=O)N1CCCC(C)C1)c1ccccc1 (stereo unspecified) — higher, 109%
- COc1ccc(Br)cc1CNC(=O)c1cnc2sc(N3CCCC3)nn2c1=O — higher, 98%
- COc1ccccc1-n1c(=O)c2c3c(sc2n(Cc2ccccc2F)c1=O)CN(C(C)=O)CC3 — higher, 120%
- O=S(=O)(c1ccccc1)N1CCCC(c2nc(-c3cccs3)no2)C1 (stereo unspecified) — lower, 67%
- CCOC(=O)Cn1c(=O)n(C2CCCCC2)c2nc(-c3ccc(C(C)C)cc3)nc(C(N)=O)c21 — lower, 61%
- CCOCCCNC(=O)C1CCCN(Cc2nc(-c3ccc(CC)cc3)oc2C)C1 (stereo unspecified) — higher, 76%
- COc1cccc(CNC(=O)C2CCCN(S(=O)(=O)c3ccc4c(ccn4C)c3)C2)c1 (stereo unspecified) — higher, 124%
- Cc1ccc(CNC(=O)C2CCCCN2S(=O)(=O)c2ccc(F)cc2)cc1 (stereo unspecified) — higher, 84%
- COc1ccc(CNC(=O)C2CCCCN2S(=O)(=O)c2ccc(F)cc2)cc1 (stereo unspecified) — higher, 95%
- COc1cccc(CNC(=O)C2CCCN(S(=O)(=O)c3ccc4c(ccn4C)c3)C2)c1OC (stereo unspecified) — higher, 101%
- CCC(=O)N1CCc2cc(CNC(=O)Nc3cc(C)ccc3C)ccc21 — higher, 84%
- CC(=O)N1CCCc2cc(S(=O)(=O)N3CCCC(C(=O)Nc4cc(Cl)ccc4C)C3)ccc21 (stereo unspecified) — higher, 124%
- CC(C)Sc1ncc(Cl)c(C(=O)Nc2c(C(=O)Nc3ccccc3)oc3ccccc23)n1 — lower, 61%
- CN(C)c1ccc(C(CC(=O)O)NC(=O)c2ccc(Cl)cc2)cc1 (stereo unspecified) — higher, 104%
- COc1ccc(NC(=O)c2nnn(Cc3nc(-c4cc(OC)c(OC)c(OC)c4)oc3C)c2C)cc1 — lower, 61%
- C=CCc1c(C)nc(SC)nc1Nc1ccc(C(=O)O)cc1 — higher, 113%
- O=C(Oc1cccc(-n2cnnn2)c1)C1CCCCC1 — higher, 94%

For `CC(C)CCNC(=O)c1ccc(Cn2c(SCC(N)=O)nc3ccccc3c2=O)cc1`, the survival was 46% (active).
In the case of `COc1ccc(OC)c(/C=C/C(=O)Nc2ccc(C(=O)OCCC(C)C)cc2)c1`, the survival is reported as 33% (active).
For `CCn1ccc2cc(S(=O)(=O)N3CCCN(C(=O)Nc4cccc(SC)c4)CC3)ccc21`, the survival was 47% (active).
`COc1ccc(CNC(=O)C2CCN(S(=O)(=O)c3ccc(C)cc3)CC2)cc1` was tested, and the survival was 56% (active).
For `CCn1ccc2cc(S(=O)(=O)N3CCC(C(=O)NCc4ccc(OC)cc4)CC3)ccc21`, the survival was 20% (active).
In the case of `CCC(C)NC(=O)C1CCN(S(=O)(=O)c2ccc3c(ccn3CC)c2)CC1` (stereo unspecified), the survival is reported as 8% (active).
With `O=C(NCc1ccc(F)cc1)C1CCCCN1S(=O)(=O)c1ccc(F)cc1` (stereo unspecified) the survival was 32% (active).
`COc1ccc(CNC(=O)C2CCCN(S(=O)(=O)c3ccc4c(ccn4C)c3)C2)c(OC)c1` (stereo unspecified) was tested, and the survival was 25% (active).

From PubChem BioAssay AID463173 (ICCB-Longwood Screening Facility, Harvard Medical School, 2010)
